Among all 410,000 compounds or so, about 18,000 (4.4%) were called active. Inconclusive results (about 7%) are left out. Shown is part of a subset that was picked to be rich in actives. Values without a mark were called inactive. No stated cut-off is given here; in the data, active means activity change below about -60%; inconclusive means no clear call, values can overlap the other calls; inactive means above about -39%.
Test: qHTS Assay for inhibitors of the human cytomegalovirus (HCMV)
Conditions: HFF cells, HCMV-luciferase reporter, 72 h; at 57.5 µM; hits give low values
Method in brief: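 After 16 h attachment at 37C, HFF cells received test compound and HCMV-luciferase (1 PFU/cell); reporter luminescence read 72 h later, data normalized against buffer-only and known inhibitor Salinomycin.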
On the % scale 0 is the no-effect control and ±100 the full control effect.

Compound	activity change, negative = inhibition
Cc1ccc(S(=O)(=O)N2C[C@H]3n4c(=O)ccc(=O)n4C[C@H](OC(=O)NC4CCCC4)[C@@]3(O)C2)cc1	-24.9%
CCc1ccc(CNC(=O)C2CCN(c3nnc(C)c4c(C)n(-c5ccc(C)cc5)nc34)CC2)cc1	-8.15%
COc1ccc2oc(=O)c(-c3cn4c(n3)sc3cc(OC)ccc34)cc2c1	-16.2%
S=c1c2[nH]cnc2ncn1CCSc1ncnc2nc[nH]c12	-16%
CCc1cccc(CC)c1NC(=O)Cn1c(=O)c(-c2cc(C)ccc2NC(C)=O)nc2ccccc21	-4.17%
CN1CCN(Cc2nc3c(c(=O)n(C)c(=O)n3C)n2Cc2cccc3ccccc23)CC1	-10.2%
CC(Sc1ccc(S(=O)(=O)N2CCN(C)CC2)cn1)C(=O)NC1CCCC(C)C1C (stereo unspecified)	-4.06%
Cc1cccc(C(=O)Nc2ccc(S(=O)(=O)N3CCCCC3c3cccnc3)cc2)c1 (stereo unspecified)	-34.9%
CCC(C)NCCOCCOc1ccc(Br)cc1C (stereo unspecified)	-37.4%
Cc1ccc(OCC(=O)Nc2ccc(NC(=O)c3cccs3)cc2)c(C)c1	-90.8% (active)
CCCc1cc(=O)n2[nH]c(NCc3ccc(CC)cc3)nc2n1	-6.39%
Cc1ccc(C)n1-c1nnc(N2CCC(C(=O)NCc3ccc(F)cc3)CC2)s1	29.6%
O=C(Nc1ccc(OCC(=O)N2CCOCC2)cc1)c1cc(F)c(F)cc1Cl	4.25%
CC(/C=C/c1ccccc1)=N\NC(=O)C1CC1(C)c1ccccc1 (stereo unspecified)	-62.3% (active)
CCOc1ccc(Nc2ncnc3scc(-c4ccc(OC)cc4)c23)cc1	-22.6%
Cc1cc(C)nc(N2C(=O)CC(Cc3ccccc3)C2=O)n1 (stereo unspecified)	-1.22%
OCCCNc1nccc(-c2cc(Nc3cccc(Cl)c3)ncn2)n1	-97.8% (active)
Cc1nc2c(-c3ccc(F)cc3)c(C)nn2c(C)c1CCC(=O)N1CCN(c2ccccn2)CC1	-68.5% (active)
Cn1nnnc1SCCNCc1ccc(Cl)c(Cl)c1	6.59%
O=C1CCCC2=C1C(c1cccs1)n1nc(SCc3ccccc3)nc1N2 (stereo unspecified)	-15.6%
C[C@@H]1CC2=C(C(=O)OC(C)(C)O2)[C@@H](C2CC2)O1	7.2%
CCN1CCN(Cc2c(O)ccc3oc(C)c(C(=O)Nc4ccc(C)cc4C)c23)CC1	-4.07%
COc1ccc(NC(=O)C2CCCN(S(=O)(=O)c3c(C)[nH]c(=O)[nH]c3=O)C2)c(OC)c1 (stereo unspecified)	10.4%
Cc1ccc(Nc2nc3ccccc3nc2-n2nc(C)cc2C)c(Cl)c1	2.84%

Compound	activity change, negative = inhibition
CCc1cc2c(cc3c(=O)n(CC(=O)N4CCN(c5cc(Cl)ccc5C)CC4)ncn32)s1	85.8%
COC(=O)c1ccc(COc2ccc(C#N)cc2)o1	-13.9%
Cc1cc(C)c(-c2n[nH]c3c2C(c2ccccc2F)N(CCO)C3=O)c(O)c1 (stereo unspecified)	25.7%
Cc1ccc(CNC(=O)CCC(=O)N2Cc3ccccc3Oc3ncccc32)cc1	-2.66%
Cc1ccc2c(=O)c(C(=O)c3ccc(Cl)cc3)cn(CC(=O)NC3CCCCC3)c2n1	-0.369%
COCCCNC(=O)c1cccc2c(-c3ccc(O)c(OC)c3)coc12	71.3%
O=C(Nc1cccc(S(=O)(=O)N2CCCC2)c1)c1cncc(Br)c1	-5.81%
CN(Cc1cccnc1)C(=O)c1cc(COc2ccc3ncccc3c2)on1	-81.6% (active)
COc1cc(OC)cc(-c2nc3ccccc3c(=O)n2NC(=O)c2cccnc2Cl)c1	-24.5%
O=C(NCCC1CCCCN1S(=O)(=O)c1ccc(F)cc1)C(=O)NC1CC1 (stereo unspecified)	-34%
Cc1sc(C2C(C#N)=C(N)N(c3cccc(Cl)c3)C3=C2C(=O)CCC3)cc1CN1CCOCC1 (stereo unspecified)	-21.6%
CC(C)(C)OC(=O)C[C@H]1C/C=C\C[C@@H](CC(=O)N[C@H](CO)Cc2ccccc2)C(=O)NC[C@@H](c2ccccc2)OC1=O	-8.79%
N#Cc1c(NC(=O)CCCN2C(=O)c3ccccc3C2=O)oc(-c2ccccc2)c1-c1ccccc1	-2.46%
O=C(CSc1ccsc1[N+](=O)[O-])N1CCCCC1	3.43%
COc1ccccc1/C=C1\SC(=O)N(CCC(=O)N(C)C2CCS(=O)(=O)C2)C1=O (stereo unspecified)	-7.61%
CC[C@]1(O)C[C@@H]2CN(CCc3c([nH]c4ccccc34)[C@@](C(=O)OC)(c3cc4c(cc3OC)N(C)[C@H]3[C@@](O)(C(=O)OC)[C@H](OC(C)=O)[C@]5(CC)C=CCN6CC[C@]43[C@@H]65)C2)C1	-99.7% (active)
O=C(NCc1ccc(F)cc1)c1ccc(Cn2c(SCc3ccc(F)cc3)nc3cccnc32)cc1	16%
Cc1[nH]c2ccccc2c1C(=O)CN1CC(C)CC(C)C1 (stereo unspecified)	9.64%
Cc1ccc(N2CC(NC(=O)Cc3cccs3)CC2=O)cc1 (stereo unspecified)	76%
Cc1ccc2[nH]c3c(=O)n(CC(=O)NC(C)C)ncc3c2c1	5.38%
CCSc1ccccc1C(=O)Nc1ccc2c(c1)OCO2	8.91%
CCc1c(C)nc2ncnn2c1N1CCC(C(=O)NCc2ccc3c(c2)OCO3)CC1	-29.2%
CCCCn1cc(S(=O)(=O)c2ccc(OCC)cc2)c(=O)c2cc(OC)c(OC)cc21	44.7%
CCOc1ccc(N2CC(C)Cn3c2nc2c3c(=O)n(Cc3c(F)cccc3Cl)c(=O)n2C)cc1 (stereo unspecified)	-9.51%

Compound	activity change, negative = inhibition
Cc1cc(C)cc(NC(=O)Cn2nc(N3CCN(c4ccccc4)CC3)ccc2=O)c1	-10.6%
Cc1ccc(C(CC(=O)O)Nc2nc(N3CCCCC3)nc(N3CCCCC3)n2)cc1 (stereo unspecified)	-10.1%
CC1=C(c2ccc(F)cc2)S(=O)(=O)N=C1N1CCC(C(=O)NCCc2ccccc2C)CC1	-1.97%
CCOc1ccc(C(=O)N2CCN(CCc3ccccn3)CC2)cc1	7.37%
COc1ccccc1Nc1cc(C(=O)NCCCN(C)C2CCCCC2)c2ccccc2n1	-98.1% (active)
Cc1ccc(C)c(N2CCN(CCCNC(=O)Nc3ccc(Cl)cc3)CC2)c1	-76.9% (active)
CCOc1ccc(C(=O)Nc2ccc3nc4c(c(Nc5ccccc5OC)c3c2)CCCC4)cc1	-83.9% (active)
CCc1ccc(N(CC(=O)Nc2sc3c(c2C(=O)OC)CCCC3)S(C)(=O)=O)cc1	40.2%
O=C(CCCCn1c(=O)c2ccccc2n(CC(=O)Nc2cccc(C(F)(F)F)c2)c1=O)NCc1ccc2c(c1)OCO2	-22.6%
CN(c1ccccc1)S(=O)(=O)c1ccc(C(=O)N2CCN(c3ccccc3Cl)CC2)cc1	-25.5%
CC(=O)c1cc(CN2CCC(C(=O)Nc3cccc(-c4cscn4)c3)CC2)cs1	-30.7%
O=C(CC1Oc2ccc(Cl)cc2NC1=O)NCc1ccccc1 (stereo unspecified)	-7.24%
Cc1cc(C)c2oc(-c3cccc(NC(=O)c4cccc(F)c4)c3C)nc2c1	-0.821%
Cc1ccsc1C(=O)C1CCCN(Cc2ccc(O)cc2)C1 (stereo unspecified)	66.6%
Cc1cccc(CSc2nc3ccncc3n2Cc2ccc(C(=O)O)cc2)c1	9.17%
CCOC(=O)CNc1nc(Cl)nc(Nc2ccc(OC)cc2OC)n1	-6.89%
O=C(C1CCN(Cc2ccc(Cl)cc2)CC1)N1CCN(Cc2ccc3c(c2)OCO3)CC1	-63% (active)
C/C(=N\NC(=O)c1ccoc1C)c1ccccc1O	-91.4% (active)
COc1cc(C2C(C(=O)OCCC#N)=C(C)NC3=C2S(=O)(=O)c2ccccc23)cc(OC)c1OC (stereo unspecified)	2.51%
CCNS(=O)(=O)c1cc(-c2nnc(Nc3cccc(C(F)(F)F)c3)c3ccccc23)ccc1C	34.1%
COc1ccccc1N1CCN(C(=O)C2CCN(S(=O)(=O)c3c(C)noc3/C=C/c3ccc(C)cc3)CC2)CC1	1.7%
COc1ccc(-c2nc3c(c(SCC(=O)Nc4ccc(C(=O)O)cc4)n2)Cc2ccccc2O3)cc1	42.3%
CCCNC(=O)C1(C)CCCN(Cc2cccc(C(F)(F)F)c2)C1 (stereo unspecified)	-32.6%
CCN(CCCNC(=O)c1cc2c(=O)n(CC)c3ccccc3c2s1)Cc1ccccc1	-82.5% (active)

Compound	activity change, negative = inhibition
CCCCOc1ccc(Cl)cc1CSc1nncn1N	-20.2%
CC[n+]1cc(C)ccc1/C=C/c1ccc(N(C)C)cc1	-99.4% (active)
CCc1ccccc1N1CC(c2nc3ccccc3n2CCCCOc2ccccc2)CC1=O (stereo unspecified)	-4.32%
CCc1cc(-c2nnn(CCC3COCCO3)c2CC)ccc1-c1cn(Cc2ccc3ccccc3c2)nn1 (stereo unspecified)	-80.6% (active)
O=C(CCn1c(=O)c2ccccc2n(Cc2ccc(Cl)cc2)c1=O)NCc1ccc2c(c1)OCO2	10.1%
Cn1c(N)c(C(=O)COC(=O)COc2ccc(Cl)cc2)c(=O)n(C)c1=O	-16.9%
Cc1cccn2c(=O)c3cc(C#N)c(=NC(=O)c4cccnc4)n(CC4CCCO4)c3nc12 (stereo unspecified)	2.74%
CCCNC(=O)C1(C)CCCN(Cc2c(C)nn(-c3ccccc3)c2C)C1 (stereo unspecified)	-77% (active)
O=C(CSc1ncc(S(=O)(=O)c2ccc(Br)cc2)c(=O)[nH]1)Nc1ccc2c(c1)OCCO2	3.97%
COc1ccc(CN2C(=O)CC(Cc3ccc(C)cc3)C2=O)cc1OC (stereo unspecified)	-12.9%
CCOC(=O)c1ccc(NC(=S)N2CCN(c3ccccn3)CC2)cc1	0.324%
O=C(c1cccc(F)c1)N1CCN(c2ccc([N+](=O)[O-])c3cccnc23)CC1	-7.42%
Cc1cccc(OC(C)C(=O)N2CCc3ccccc3C2)c1 (stereo unspecified)	-31.1%
Cc1ccc(-c2nnc(Nc3ccc(C(=O)N(C)C)cc3)c3ccccc23)cc1S(N)(=O)=O	-17.4%
COc1cc(C(CC(=O)NCCC(C)C)N2Cc3ccccc3C2=O)cc(OC)c1OC (stereo unspecified)	22.7%
CN(C)CCNC(=O)c1cccc(-c2cnc3c(NC=O)cc(-c4cccc(C(F)(F)F)c4)cn23)c1	-61.3% (active)
O=C(O)c1ccc2c3c(cccc13)C(=O)N(OS(=O)(=O)c1ccccc1)C2=O	-101% (active)
CC(C)COP(=O)(c1ccc(N(C)C)cc1)C(Nc1ccccc1)c1cccnc1 (stereo unspecified)	-101% (active)
CCCc1c(-c2ccccc2F)ncn1Cc1ccccc1OC	-31.6%
COn1c(-c2ccc(Cl)cc2Cl)nc2ncccc21	-63.6% (active)
Cc1cc(C)nc(NS(=O)(=O)c2ccc(NC(=O)c3cc(=O)c4ccc(C)c(C)c4o3)cc2)n1	-4.22%
C=CCC(C(=O)c1ccccc1)[N+](C)(C)CC=C (stereo unspecified)	12.4%
Cc1ccc2nc(-c3ccc(Br)cc3)cn2c1	-89.7% (active)
Cc1ccc(Cl)cc1NC(=O)CCS(=O)(=O)c1ccc(Br)s1	-33.6%

— PubChem BioAssay AID1259415 (National Center for Advancing Translational Sciences (NCATS), 2018)
